Laboratory results: PubChem BioAssay (NCI)
“And” between values parts separate entries of the source, which are not always exact repeats. Identical values can stand only once. The panel holds about 79,000 compounds, 15% with a hit somewhere; the sample as a whole holds those more often. The source made the active and inactive calls. Rule as the data show it: active = growth inhibition above about 70%; inactive = the rest.

Legend:
[1] = NCI Yeast Anticancer Drug Screen. Data for the rad50 strain (AID 155);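 also: 0% = growth of vehicle-only cultures of the same strain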; settings: S. cerevisiae rad50 strain growth inhibition; at 50.0 µM; hits give high values
Outline: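 Vehicle-treated cultures provide the reference for the growth inhibition reported for compound-exposed, repair-deficient yeast.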

[2] = NCI Yeast Anticancer Drug Screen. Data for the mec2-1 strain (AID 157); settings: S. cerevisiae mec2-1 strain, at 50.0 µM, hits give high values
Outline: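 Compounds were applied to mec2-1 yeast cells. Their growth was then compared with that of vehicle-treated cultures to give growth inhibition.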

[3] = NCI Yeast Anticancer Drug Screen. Data for the sgs1 mgt1 strain (AID 161);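 also: 0% = growth of cultures given vehicle only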; settings: S. cerevisiae sgs1 mgt1 strain, at 50.0 µM, hits give high values
Outline: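 Yeast cells carrying a defined DNA-repair defect were exposed to test compounds. Growth inhibition was measured relative to vehicle-treated controls.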

[4] = NCI Yeast Anticancer Drug Screen. Data for the cln2 rad14 strain (AID 165);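 also: 0% = growth equal to vehicle treated cultures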; settings: S. cerevisiae cln2 rad14 strain, at 50.0 µM, hits give high values
Outline: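 Strain: cln2 rad14 yeast, altered in cell cycle control and DNA damage repair. Read-out: growth inhibition vs vehicle.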

[5] = NCI Yeast Anticancer Drug Screen. Data for the bub3 strain (AID 167); settings: S. cerevisiae bub3 mutant strain, at 50.0 µM, hits give high values
Outline: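 Mutant yeast screening strain plus compound; vehicle-treated cultures serve as the 0% inhibition reference.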

[6] = NCI Yeast Anticancer Drug Screen. Data for the mlh1 rad18 strain (AID 175); settings: S. cerevisiae mlh1 rad18 strain growth inhibition; at 50.0 µM; hits give high values
Outline: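 A repair-deficient yeast strain is exposed to test compound, and growth is scored relative to vehicle-treated controls.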

Measured: growth inhibition

Cc1cc(Cl)ccc1OCCCC(=O)O
inactive: [1] 28.4% | [2] 16.2% | [3] 41.5% | [4] 21% | [5] 47.1% | [6] 15.4%

O=P1(CCBr)NCCCO1 (configuration not stated)
inactive: [1] -5.25% | [2] 14.6% | [3] -3.6% | [4] -59.4% | [5] -10.4% | [6] 7.5%

O=C(O)Cc1ccc([N+](=O)[O-])cc1[N+](=O)[O-]
inactive: [1] 3.55% | [2] -13.6% | [3] -7.25% | [4] -27.2% | [5] 0.05% | [6] -2.6%

O=[N+]([O-])c1ccc(CCBr)cc1
inactive: [1] 28.8% and 30.2% | [2] 1.25% and 37.6% | [3] 13.4% and 34% | [4] 17.1% and 11.8% | [5] 36.3% and 3.2% | [6] 17.6% and -2.15%

CC1([N+](=O)[O-])COP(=O)(OP2(=O)OCC(C)([N+](=O)[O-])CO2)OC1 (configuration not stated)
inactive: [1] 29.8% | [2] 10.2% | [3] 28.9% | [4] 26.6% | [5] 3.85% | [6] 20%

CN(C)C(=O)Sc1ccc(S(=O)(=O)F)c(Cl)c1Cl
inactive: [1] 26.4% | [2] 13.3% | [3] 31.1% | [4] 21.9% | [5] 3.25% | [6] 24.6%

COc1ccc(C(=O)C(CC2C(=O)NC(=O)NC2=O)c2ccc(OC)cc2)cc1 (configuration not stated)
inactive: [1] -7.65% | [2] -8.65% | [3] -22.9% | [4] -17.1% | [5] -19.1% | [6] -19.1%

CO[C@H]1C[C@H](O[C@H]2CC[C@]3(C=O)[C@H]4CC[C@]5(C)[C@@H](C6=CC(=O)OC6)CC[C@]5(O)[C@@H]4CC[C@]3(O)C2)O[C@H](C)[C@H]1O[C@@H]1O[C@H](CO)[C@@H](O)[C@H](O)[C@H]1O
inactive: [1] 18.4% | [2] -11.1% | [3] 6.2% | [4] 12.2% | [5] 6.9% | [6] 32.3%

CCN1CC2(CO)CCC(OC)C34C5CC6C(OC)CC(O)(C5C6OC)C(O)(C(OC)C23)C14 (configuration not stated)
inactive: [1] 1.95% | [2] -16.6% | [3] 2.7% | [4] 9% | [5] -12.6% | [6] 6.75%

C/C=C/C(C)C1(CC)C(=O)NC(=S)NC1=O (configuration not stated)
inactive: [1] 8.8% | [2] 9.65% | [3] 9% | [4] 10.6% | [5] -11.3% | [6] -13.1%

COCCCNCCCN1CC1
inactive: [1] 2.25% | [2] -4.4% | [3] -6.9% | [4] -22.7% | [5] -22.4% | [6] 10.1%

O=NNc1ccc(Cl)cn1
inactive: [1] -11.5% | [2] 3.75% | [3] 3.1% | [4] -1.45% | [5] -18.3% | [6] 3.3%

C/C=C/C=C\C=C/C(O)CC(OP(=O)(O)O)C(C)(O)/C=C/C1CC=CC(=O)O1 (configuration not stated)
inactive: [1] -9.75% | [2] -52% | [3] -20.4% | [4] 8.65% | [5] -3.35% | [6] -44.2%

O=C1NC(=O)C(=O)C(=O)N1
inactive: [1] -16.2% | [2] 8.15% | [3] -1.75% | [4] -32.2% | [5] 1% | [6] 0.5%

O=NO.O=NO.[NH-]C1CCCCC1[NH-].[Pd+2] (configuration not stated)
inactive: [1] -11.2% | [2] 13.1% | [3] 15.2% | [4] 21.2% | [5] 9.05% | [6] -0.3%

CCC(=O)O[C@H]1CC[C@H]2[C@@H]3CCC4=C/C(=N/NC(=O)c5cccc6c(=O)c7ccccc7[nH]c56)CC[C@]4(C)[C@H]3CC[C@]12C
inactive: [1] 13.7% | [2] 15.5% | [3] -16.4% | [4] -8.75% | [5] -17.2% | [6] -7.95%

O=C(O)c1ccc(I)cc1.[Ni]
active: [1] 82.8% | [5] 85%
inactive: [2] 5.7% | [3] 57.1% | [4] 8.85% | [6] 30%

NC(CCCc1ccc(N(CCCl)CCCl)cc1)C(=O)O (configuration not stated)
inactive: [1] -1.55% | [2] -3.45% | [3] 8.75% | [4] -52.7% | [5] -6.15% | [6] -8.3%

CN1CCC2CC(=O)NC1(C)C2(C)C (configuration not stated)
inactive: [1] 13.2% | [2] 2.05% | [3] 17.9% | [4] 4.5% | [5] -2.2% | [6] 11.9%

[Cr+3].[NH-]CC[NH-].[NH-]CC[NH-].[NH-]CC[NH-].[O-][Cl+3]([O-])([O-])O
inactive: [1] 19.2% | [2] 1.2% | [3] 1.05% | [4] -5.15% | [5] 1% | [6] -1.8%

COc1cc(N=Nc2cccc(C(=O)O)c2)ccc1N(CCCl)CCCl
inactive: [1] -12.4% | [2] -16.4% | [3] -30.9% | [4] 17.7% | [5] -3.3% | [6] -23.3%

CC(CC(C)(C)[N-]CC[O-])=NCCO.O=[N+]([O-])O.[Cu+2]
inactive: [1] 10.7% | [2] 20.2% | [3] -5.7% | [4] -0.05% | [5] 26.2% | [6] 18.7%

COc1cc(C2c3cc4c(cc3OC(NNS(=O)(=O)c3ccc(C)cc3)C2C)OCO4)cc(OC)c1O (configuration not stated)
inactive: [1] -3.5% | [2] -7.8% | [3] -15.8% | [4] 0.15% | [5] -12.5% | [6] 1.6%

Clc1ccc2c(c1)Cc1cc(N(CCBr)CCBr)ccc1-2
inactive: [1] 24.8% | [2] 13.1% | [3] 40% | [4] 46.6% | [5] 12.4% | [6] 47.1%

O=C(/C=C/c1ccccc1)Nc1ccc(Cl)cc1C(=O)c1ccccc1
inactive: [1] -2.6% | [2] 14.8% | [3] 7.6% | [4] -6.6% | [5] 40.4% | [6] 20.4%

CCCCCCOC(=O)C(N)Cc1ccc(OC)c(N(CCCl)CCCl)c1 (configuration not stated)
inactive: [1] 6.5% | [2] 3.65% | [3] -3.55% | [4] 5.7% | [5] -1.6% | [6] -2.7%

CCOP(=O)(OCC)OCC
inactive: [1] -4.1% | [2] -12.8% | [3] 19% | [4] -11.8% | [5] -1.15% | [6] 21.7%

Cc1cc(N(CCCl)CCCl)ccc1CN1CCCN(Cc2ccc(N(CCCl)CCCl)cc2C)C1c1cc(O)cc(Br)c1
inactive: [1] 43% | [2] 24.5% | [3] 35.4% | [4] -2.55% | [5] 9.3% | [6] 37.9%

CCOC(=O)C1Cc2ccc(OC)cc2C2=CC(=O)CCC21 (configuration not stated)
inactive: [1] -13.4% | [2] -16.9% | [3] -9.4% | [4] 1.65% | [5] 5.4% | [6] -1.15%

Cn1ccnc1C[N-]Cc1nccn1C.O=[N+]([O-])[O-].O=[N+]([O-])[O-].[Cu+2]
inactive: [1] 18.2% | [2] 7.5% | [3] -1.35% | [4] 24.4% | [5] -5.35% | [6] 5.5%

ClCCN(CCCl)c1ccc(C2=Nc3cccc4cccc(c34)N2)cc1
inactive: [1] 3.65% | [2] 9.8% | [3] 6.75% | [4] -0.25% | [5] -8.05% | [6] 5.05%

COc1cc2c3cc1Oc1c(OC)c(OC)cc4c1C(Cc1ccc(cc1)Oc1cc(ccc1O)CC3N(C)CC2)N(C)CC4 (configuration not stated)
inactive: [1] -18.4% and 5.95% | [2] -30.8% and -27.1% | [3] -9.65% and -29.5% | [4] 12.7% and -14.9% | [5] -0.55% and -12.1% | [6] -10.6% and -41%

C1CN(P(N2CCOCC2)N2CCOCC2)CCO1
inactive: [1] -17.6% | [2] -70.3% | [3] -9.25% | [4] 18.1% | [5] -10.4% | [6] -28.4%

NCCN.O=N[O-].O=N[O-].O=N[O-].O=N[O-].[Co+3].[K+]
inactive: [1] -1.1% | [2] 4.05% | [3] 14.4% | [4] 12.3% | [5] 3.6% | [6] 2.1%

CCCCC(CC)C(=O)O.[Sn] (configuration not stated)
inactive: [1] -20.5% | [2] -9.1% | [3] -10.3% | [4] -10.4% | [5] -20.9% | [6] -15.8%

O=C(O)c1cc(CCl)ccc1O
inactive: [1] -0.05% | [2] -7.95% | [3] -15.7% | [4] -14% | [5] 4.75% | [6] -1.7%

O=C1NC(=O)C(CCC(=O)c2ccc3ccccc3c2)C(=O)N1
inactive: [1] -29.1% | [2] -22.8% | [3] -57.6% | [4] -10.8% | [5] -34.8% | [6] -25.8%
